# Measurements published in PubChem BioAssay (EPA / NIEHS).
# Calls of active or inactive are those of the source. The calls were made as follows: active = hit-call score of the fitted dose curve at least 0.9, where 1 is the maximum; inactive = score below 0.9.
# Columns and labels:
# [1] = APR_HepG2_CellCycleArrest_24hr: Apredica 24-hour HepG2 Assay for Cell Cycle Arrest (AID 2282905); conditions: imaging, actives raise or lower the signal;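 also: cell cycle arrest scored as ratio of 2N to 4N nuclear DNA content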
# Summary of the method: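 Compounds at 0.39–200 uM (0.5% DMSO) for 24 h, then fixed and Hoechst 33342 stained. Cell-cycle analysis of nuclear DNA content by high-content imaging, fitted bidirectionally versus DMSO.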
# [2] = APR_HepG2_NuclearSize_24hr: Apredica 24-hour HepG2 Assay for Nuclear Size (AID 2282907); conditions: high-content imaging, actives raise or lower the signal
# Summary of the method: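 HepG2 cells exposed 24 h to compounds at 0.39–200 uM (0.5% DMSO), fixed, Hoechst 33342 stained and imaged at 20x; nuclear diameter measured by automated image analysis, fitted bidirectionally against DMSO controls.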
# [3] = APR_HepG2_CellLoss_24hr: Apredica 24-hour HepG2 Assay for Cell Loss (AID 2282908); conditions: high-content imaging;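 as to AC50: fit in both directions so a hit may be cell loss or gain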
# Summary of the method: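 HepG2 cells exposed 24 hr to 0.39–200 uM compound in duplicate at 0.5% v/v final DMSO. Cells fixed in 3.7% formaldehyde and Hoechst 33342-stained. Cell number came from nuclear imaging at 20x. Bidirectional fit versus DMSO.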
# [4] = APR_HepG2_MitoticArrest_24hr: Apredica 24-hour HepG2 Assay for Mitotic Arrest (AID 2282910); conditions: high-content imaging, actives raise or lower the signal
# Summary of the method: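 HepG2 cells, 24 h exposure at 0.39-200 uM (10 concentrations, duplicate, 0.5% DMSO). Fixed, stained for phospho-histone H3 with Hoechst; imaged by high-content microscopy, bidirectional fit versus DMSO.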
# [5] = APR_HepG2_MitoMembPot_24hr: Apredica 24-hour HepG2 Assay for Mitochondrial Membrane Potential (AID 2282911); conditions: imaging, actives raise or lower the signal
# Summary of the method: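 Human hepatoma HepG2 cultures received ten compound concentrations up to 200 uM for 24 hr. Membrane-potential dye signal, captured by automated fluorescence microscopy, was scored for gain or loss against DMSO controls.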
# [6] = APR_HepG2_MitoMass_24hr: Apredica 24-hour HepG2 Assay for Mitochondrial Mass (AID 2282912); conditions: high-content imaging, actives raise or lower the signal
# Summary of the method: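 HepG2 cells exposed 24 hr to 0.39–200 uM compound, 0.5% v/v DMSO, in duplicate. Stained before fixation with 250 nM MitoTracker Red CMXRos for 30 min, then imaged at 20x with Hoechst nuclei. Fitted in both directions against DMSO.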
# [7] = APR_HepG2_p53Act_24hr: Apredica 24-hour HepG2 Assay for p53 Activation (AID 2282913); conditions: high-content imaging, actives raise or lower the signal;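 also: p53 protein immunofluorescence averaged per cell in HepG2 with Hoechst nuclei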
# Summary of the method: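 Automated fluorescence imaging quantifies p53 immunostaining in HepG2 cells after a 24 hr exposure (0.39–200 uM, duplicate, 0.5% DMSO). Nuclei are located by Hoechst 33342 staining.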
# [8] = APR_HepG2_CellCycleArrest_72hr: Apredica 72-hour HepG2 Assay for Cell Cycle Arrest (AID 2282914); conditions: high-content imaging, actives raise or lower the signal
# Summary of the method: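 Cell cycle arrest in HepG2 was scored from nuclear DNA content after 72 hr compound treatment (0.39–200 uM). Activity, either gain or loss, was fitted against the DMSO baseline.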
# [9] = APR_HepG2_CellLoss_72hr: Apredica 72-hour HepG2 Assay for Cell Loss (AID 2282915); conditions: high-content imaging
# Summary of the method: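 HepG2 cells exposed 72 h to compound at 0.39–200 uM (10 concentrations, duplicate) in 0.5% DMSO. Fixed with 3.7% formaldehyde and Hoechst 33342-stained. Imaged at 20x; nuclear count gives cell number, fitted bidirectionally versus DMSO.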
# [10] = APR_HepG2_MitoticArrest_72hr: Apredica 72-hour HepG2 Assay for Mitotic Arrest (AID 2282918); conditions: high-content imaging, actives raise or lower the signal
# Summary of the method: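 Mitotic arrest in HepG2 is scored from phospho-histone H3 staining after 72 hr dosing across 0.39–200 uM, with DMSO at 0.5% v/v. Nuclei are identified by Hoechst 33342 and fluorescence intensity is quantified per cell.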
# [11] = APR_HepG2_MicrotubuleCSK_72hr: Apredica 72-hour HepG2 Assay for Microtubule CSK Stabilty (AID 2282919); conditions: HepG2 microtubule cytoskeleton, high-content imaging, actives raise or lower the signal
# Summary of the method: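 HepG2 cells were exposed 72 hr to compound at 0.39–200 uM in duplicate (0.5% DMSO final), then fixed and permeabilized. Alpha-tubulin immunofluorescence was imaged by high-content microscopy, with bidirectional fitting against DMSO and taxol as positive control.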
# [12] = APR_HepG2_P-H2AX_24hr: Apredica 24-hour HepG2 Assay for H2AX Phosphorylation (AID 2282920); conditions: high-content imaging, actives raise or lower the signal
# Summary of the method: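 Signal comes from a FITC-labeled secondary detecting phospho-histone H2A.x in fixed HepG2 cells, quantified by automated imaging at 20x. Dosing ran 24 hr across 0.39–200 uM with 0.5% v/v DMSO.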
# [13] = APR_HepG2_StressKinase_72hr: Apredica 72-hour HepG2 Assay for Stress Kinase (AID 2282921); conditions: HepG2 stress kinase (phospho-c-Jun) imaging, actives raise or lower the signal
# Summary of the method: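 HepG2 cells treated 72 hr with 0.39–200 uM compound, 0.5% v/v DMSO, duplicate wells. After formaldehyde fixation and Triton permeabilization, stained with anti-phospho-c-Jun (1:500) and Cy3 secondary, imaged at 20x. Fitted in both directions against DMSO.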
# [14] = APR_HepG2_StressKinase_24hr: Apredica 24-hour HepG2 Assay for Stress Kinase (AID 2282922); conditions: HepG2 stress kinase (phospho-c-Jun) imaging, actives raise or lower the signal
# Summary of the method: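 HepG2 cells exposed 24 h to 0.39–200 uM compound in duplicate (0.5% v/v DMSO final). Cells fixed in 3.7% formaldehyde, permeabilized and immunostained for phospho-c-Jun; read by high-content fluorescence imaging, fitted bidirectionally against DMSO.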
# [15] = APR_HepG2_p53Act_72hr: Apredica 72-hour HepG2 Assay for p53 Activation (AID 2282923); conditions: high-content imaging, actives raise or lower the signal;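 also: average cellular p53 protein immunofluorescence intensity in HepG2 cells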
# Summary of the method: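 HepG2 cells exposed 72 h to 0.39–200 uM in 0.5% DMSO, duplicates. Fixed, permeabilized cells immunostained for p53 (Cy5) with Hoechst; imaged at 20x, fluorescence analyzed bidirectionally against DMSO.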
# [16] = APR_HepG2_MitoMass_72hr: Apredica 72-hour HepG2 Assay for Mitochondrial Mass (AID 2282924); conditions: high-content imaging, actives raise or lower the signal;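 also: MitoTracker Red CMXRos stain intensity per cell imaged as mitochondrial mass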
# Summary of the method: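 HepG2 cells dosed 72 hr at 0.39–200 uM (0.5% DMSO), in duplicate. MitoTracker Red CMXRos 250 nM loaded 30 min before formaldehyde fixation; high-content fluorescence imaging, bidirectional fit versus DMSO.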
# [17] = APR_HepG2_NuclearSize_72hr: Apredica 72-hour HepG2 Assay for Nuclear Size (AID 2282925); conditions: high-content imaging, actives raise or lower the signal
# Summary of the method: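 HepG2 cells dosed 72 h at 0.39–200 uM (10 concentrations, duplicate) in 0.5% v/v DMSO final. Fixed, Hoechst 33342-stained nuclei imaged; nuclear diameter measured by automated image analysis. Bidirectional fit versus DMSO.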
# [18] = APR_HepG2_MitoMembPot_72hr: Apredica 72-hour HepG2 Assay for Mitochondrial Membrane Potential (AID 2282917); conditions: imaging, actives raise or lower the signal
# Summary of the method: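 HepG2 cells dosed 72 hr with compound at 0.39–200 uM in duplicate, 0.5% v/v DMSO final. Mitochondria stained with 250 nM MitoTracker Red CMXRos for 30 min before formaldehyde fixation, imaged by high-content fluorescence; bidirectional fit versus DMSO.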
# [19] = APR_HepG2_P-H2AX_72hr: Apredica 72-hour HepG2 Assay for H2AX Phosphorylation (AID 2282916); conditions: imaging, actives raise or lower the signal;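 also: phospho-histone H2A.x immunostain intensity per cell marking DNA damage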
# Summary of the method: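 HepG2 cells treated 72 h at 0.39–200 uM, 0.5% DMSO final, duplicates. Formaldehyde-fixed, Triton-permeabilised, immunostained for phospho-H2A.x with Hoechst; fluorescence imaged at 20x, bidirectional fit versus DMSO.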
compound,measurement,setting,value
CC(O)CN(CCN(CC(C)O)CC(C)O)CC(C)O (centres undefined),outcome,[1],inactive
same,outcome,[2],inactive
same,outcome,[3],inactive
same,outcome,[4],inactive
same,outcome,[5],inactive
same,outcome,[6],inactive
same,outcome,[7],inactive
same,outcome,[8],inactive
same,outcome,[9],inactive
same,outcome,[10],inactive
same,outcome,[11],inactive
same,outcome,[12],inactive
same,outcome,[13],inactive
same,outcome,[14],inactive
same,outcome,[15],inactive
same,outcome,[16],inactive
same,outcome,[17],inactive
Nc1nc2ncc(CNc3ccc(C(=O)N[C@@H](CCC(=O)O)C(=O)O)cc3)nc2c(=O)[nH]1,outcome,[1],inactive
same,outcome,[2],inactive
same,outcome,[3],inactive
same,outcome,[4],inactive
same,outcome,[5],inactive
same,outcome,[6],inactive
same,outcome,[7],inactive
same,outcome,[8],inactive
same,outcome,[9],inactive
same,outcome,[18],inactive
same,outcome,[10],inactive
same,outcome,[11],inactive
same,outcome,[12],inactive
same,outcome,[13],inactive
same,outcome,[14],inactive
same,outcome,[15],inactive
same,outcome,[17],inactive
CCC(C)(C)C(=O)O[C@H]1C[C@@H](C)C=C2C=C[C@H](C)[C@H](CC[C@@H]3C[C@@H](O)CC(=O)O3)[C@H]21,AC50,[1],2.85 µM (active)
same,outcome,[2],inactive
same,AC50,[3],123 µM (active)
same,AC50,[4],2.96 µM (active)
same,AC50,[5],105 µM (active)
same,AC50,[6],3.97 µM (active)
same,AC50,[7],89.3 µM (active)
same,outcome,[8],inactive
same,AC50,[9],26.8 µM (active)
same,AC50,[10],2.62 µM (active)
same,outcome,[11],inactive
same,AC50,[12],73.8 µM (active)
same,AC50,[13],100 µM (active)
same,AC50,[14],115 µM (active)
same,AC50,[15],29.6 µM (active)
same,AC50,[16],0.559 µM (active)
same,outcome,[17],inactive
O=P(OC(CCl)CCl)(OC(CCl)CCl)OC(CCl)CCl,outcome,[1],inactive
same,AC50,[2],48 µM (active)
same,AC50,[3],55.6 µM (active)
same,AC50,[4],44.9 µM (active)
same,outcome,[5],inactive
same,AC50,[6],49.4 µM (active)
same,outcome,[7],inactive
same,AC50,[8],49.1 µM (active)
same,AC50,[9],47.1 µM (active)
same,AC50,[10],39.6 µM (active)
same,outcome,[11],inactive
same,AC50,[12],43.4 µM (active)
same,AC50,[13],59.2 µM (active)
same,outcome,[14],inactive
same,outcome,[15],inactive
same,outcome,[16],inactive
same,outcome,[17],inactive
COC(=O)c1ccccc1O,outcome,[1],inactive
same,outcome,[2],inactive
same,outcome,[3],inactive
same,outcome,[4],inactive
same,outcome,[5],inactive
same,outcome,[6],inactive
same,outcome,[7],inactive
same,outcome,[8],inactive
same,outcome,[9],inactive
same,outcome,[19],inactive
same,outcome,[18],inactive
same,outcome,[10],inactive
same,outcome,[11],inactive
same,outcome,[12],inactive
same,outcome,[14],inactive
same,outcome,[15],inactive
same,outcome,[17],inactive
O=C(OC[C@H]1O[C@@H](OC(=O)c2cc(O)c(O)c(OC(=O)c3cc(O)c(O)c(O)c3)c2)[C@H](OC(=O)c2cc(O)c(O)c(OC(=O)c3cc(O)c(O)c(O)c3)c2)[C@@H](OC(=O)c2cc(O)c(O)c(OC(=O)c3cc(O)c(O)c(O)c3)c2)[C@@H]1OC(=O)c1cc(O)c(O)c(OC(=O)c2cc(O)c(O)c(O)c2)c1)c1cc(O)c(O)c(OC(=O)c2cc(O)c(O)c(O)c2)c1,outcome,[1],inactive
same,outcome,[2],inactive
same,outcome,[3],inactive
same,outcome,[4],inactive
same,AC50,[5],26.4 µM (active)
same,AC50,[6],23.9 µM (active)
same,AC50,[7],20.8 µM (active)
same,outcome,[8],inactive
same,AC50,[9],21.4 µM (active)
same,outcome,[19],inactive
same,outcome,[10],inactive
same,outcome,[11],inactive
same,outcome,[12],inactive
same,outcome,[13],inactive
same,outcome,[14],inactive
same,AC50,[15],23.2 µM (active)
same,AC50,[16],14.5 µM (active)
same,AC50,[17],18.7 µM (active)
Cn1c(=O)c2c(ncn2C)n(C)c1=O,outcome,[1],inactive
same,outcome,[2],inactive
same,outcome,[3],inactive
same,outcome,[4],inactive
same,outcome,[5],inactive
same,outcome,[6],inactive
same,outcome,[7],inactive
same,outcome,[8],inactive
same,outcome,[9],inactive
same,outcome,[18],inactive
same,outcome,[10],inactive
same,outcome,[11],inactive
same,outcome,[12],inactive
same,outcome,[14],inactive
same,outcome,[15],inactive
same,outcome,[17],inactive
